Rac1 wt GTP bind – wildtype Rac1 GTP binding modulators, primary screen, biochemical, GST-Rac1 beads, flow cytometry, multiplex. fluorescent GTP binding; actives lie on both sides; 0 = cold GTP competed, 100 = untreated. 190,000 tested, 0.27% active. AID 757, 2007. GTP binding activity (% of control), % at 10 µM;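 active means GTP binding activity at least 20 points away from the 100% control level, either lower or higher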
Cdc42 wt – modulators of GTP binding to wildtype Cdc42, primary screen, biochemical, multiplex bead flow cytometry, Bodipy-GTP. percent activity (GTP binding), % at 10 µM. GST-Cdc42 beads; actives lie on both sides. 190,000 tested, 0.2% active;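 active means percent activity GTP binding at least 20 points away from the 100% baseline, either down as inhibitor or up as activator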;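 further: median bead fluorescence of bound Bodipy-FL-GTP at 100 nM; 0% = excess unlabeled GTP control and 100% = no compound control; below 100% means less GTP binding so inhibitor and above means activator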
Target sequence (P60953 whole entry, looked up): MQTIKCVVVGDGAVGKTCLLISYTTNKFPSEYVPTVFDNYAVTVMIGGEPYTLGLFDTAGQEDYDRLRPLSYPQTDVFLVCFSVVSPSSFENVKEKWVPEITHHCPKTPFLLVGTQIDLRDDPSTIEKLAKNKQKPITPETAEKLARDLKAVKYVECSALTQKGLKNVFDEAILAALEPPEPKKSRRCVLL
HRas wt GTP – modulators of GTP binding to HRas wildtype, primary screen, biochemical, bead-based flow cytometry, multiplex | GTP binding activity, % at 10 µM | GST-Ras wt beads, Bodipy-FL-GTP binding; actives lie on both sides | 190,000 tested, 0.14% active | GTPase HRas (Homo sapiens), P01112;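 active means GTP binding activity at least 20% away from the 100% baseline, either lowered as inhibitor or raised as activator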;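 further: 0% = unlabeled GTP competition control and 100% = no-compound control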
Target sequence (P01112 whole entry, looked up): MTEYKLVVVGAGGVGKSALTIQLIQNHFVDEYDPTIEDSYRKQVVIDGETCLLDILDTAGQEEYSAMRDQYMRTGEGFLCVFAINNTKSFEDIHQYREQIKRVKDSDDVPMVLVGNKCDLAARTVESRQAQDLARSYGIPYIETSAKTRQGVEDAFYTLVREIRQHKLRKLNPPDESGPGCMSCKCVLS
Rab2A wt mod – modulators of GTP binding to Rab2A wildtype, primary screen, biochemical, dog, bead-based flow cytometry, multiplex; Ras-related protein Rab-2A (Canis lupus familiaris), P61105; GST-Rab2 wt beads, Bodipy-GTP binding; GTP binding activity, % at 10 µM; 190,000 tested, 0.19% active; AID 760, 2007;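 active means GTP binding activity at least 20 points away from 100%, either lowered or raised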;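 further: 0% = beads with excess unlabeled GTP and 100% = no-compound control corrected for plate trend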
Rab7 wt GTP bind – modulators of GTP binding to Rab7, primary screen, biochemical, wildtype, multiplex bead flow cytometry. GST-Rab7 beads, fluorescent GTP binding; actives lie on both sides; untreated = 100%, excess cold GTP = 0%. GTP binding activity (percent of control), % at 10 µM. 190,000 tested, 0.055% active;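 active means fluorescent GTP binding to Rab7 beads changed by at least 20 points from the 100% baseline, either direction, mostly lower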;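 further: median green fluorescence of bound Bodipy-FL-GTP per Rab7 bead population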
Rac1 act GTP bind – GTP binding modulators of activated mutant Rac1, primary screen, biochemical, bead-based flow cytometry, multiplex, fluorescent GTP; 190,000 tested, 0.11% active; GST-Rac1 activated beads; actives lie on both sides; 100% means binding = to untreated wells; percent activity (GTP binding), % at 10 µM; Ras-related C3 botulinum toxin substrate 1 (Homo sapiens), P63000; AID 764, 2007;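 active means GTP binding at least 20 percentage points away from the 100% baseline, in either direction, so actives lie on both sides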
* = called active by the depositor; [ ] = remark or other dose. The list is not random: actives were taken first. Their share in the collection is about 0.38%.

SMILES	Rac1 wt GTP bind	Cdc42 wt	HRas wt GTP	Rab2A wt mod	Rab7 wt GTP bind	Rac1 act GTP bind
CCCCCCCn1c2c(c(=N)c3ccccc31)CCC2	99	98	101	100	108	98
Cc1ccccc1NC(=O)COC(=O)c1ccc(S(C)(=O)=O)c([N+](=O)[O-])c1	92	83	91	94	99	82
COc1cc(NC(=S)Nc2ccc(N(C)C(C)=O)cc2)cc(OC)c1	95	93	99	99	106	95
O=C(/C=C/c1ccc([N+](=O)[O-])cc1)OCC(=O)N1c2ccccc2Sc2ccccc21	102	97	100	100	106	97
O=C(NCc1cccnc1)c1cccn2c(=O)c3sccc3nc12	76*	87	87	82	91	86
COc1ccc(CC(=O)Nc2ccc(S(=O)(=O)NC(C)C)cc2)cc1	27*	30*	33*	29*	22*	29*
Nc1nc(CN2CCN(c3ccccc3F)CC2)nc(N2CCCc3ccccc32)n1	87	79*	87	83	88	80
CC(C)CC(c1nnnn1Cc1ccc2c(c1)OCO2)N1CCC(C(N)=O)CC1 (centres undefined)	101	96	101	100	105	98
CC(C)(C)NC(=O)CSc1nccn1Cc1ccccc1	75*	77*	86	85	90	82
COc1ccc(N2C(=O)C3C(c4ccc(C(=O)O)cc4)NC(Cc4ccccc4)(C(=O)O)C3C2=O)c([N+](=O)[O-])c1 (centres undefined)	97	98	97	98	105	98
COc1cccc(/C=N/NC(=O)C(C)Sc2ccccc2)c1 (centres undefined)	97	94	97	94	99	94
O=C(CN1CCN(CCOCCO)CC1)N1c2ccccc2Sc2ccc(Cl)cc21	120*[activator]	112	103	102	102	103
COc1ccc(-c2cc(-c3ccc(C)cc3)nc(SCc3nnc(-c4ccccc4)o3)c2C#N)cc1OC	108	104	102	100	101	102
CN1CCN(c2ccccc2NC(=O)c2ccc(-c3cccc([N+](=O)[O-])c3)o2)CC1	123*[activator]	108	107	106	106	107
CC(C)Oc1ccc(/C=N/NC(=O)c2ccc(N(Cc3ccccc3)S(C)(=O)=O)cc2)cc1	74*	84	84	74*	87	85
Cc1ccc(NC(=S)NNC(=O)c2cn(C)nc2C)cc1	134*[activator]	118	113	114	107	108
COc1cccc(N2CCN(C(=O)CCCCCNc3nc(=S)[nH]c4ccccc34)CC2)c1	74*	79*	83	83	98	89
CCCCCCCCCCCC(=O)c1c(O)cccc1O	83	79*	82	81	89	79*
COc1cc(/C=N/NC(=O)c2cnn3c(C)cc(-c4ccccc4)nc23)ccc1O	89	89	96	89	94	89
CCOC(=O)c1c(NC(=O)COC(=O)c2nc(Cl)ccc2Cl)sc2c1CCC2	104	100	103	101	100	102
C/C(=N\Nc1cc(C)nc(-c2ccccc2)n1)c1cccc([N+](=O)[O-])c1	73*	82	88	84	89	86
COc1cccc(NC(=O)CN2CCN(c3ccc(F)cc3)CC2)c1	95	96	97	97	98	95
CS(=O)(=O)Nc1ccccc1C(=O)O	105	102	99	99	102	99
COc1ccc(C(=O)Nc2nc3ccccc3[nH]2)cc1S(=O)(=O)N1CCOCC1	82	78*	80	77*	82	90
CCOc1cccc(CN2CCN(CCc3ccccc3)C(CCO)C2)c1O (centres undefined)	88	87	85	89	98	85
SMILES	Rac1 wt GTP bind	Cdc42 wt	HRas wt GTP	Rab2A wt mod	Rab7 wt GTP bind	Rac1 act GTP bind
CCCN(CC1CC1)C(=S)Nc1ccc(Oc2ccccc2)cc1	102	79*	99	99	99	101
C/C(=N\NC(=O)c1c[nH]c2ccccc12)c1ccc(C)o1	79*	84	84	85	92	92
Nc1[nH]n(-c2ccccc2)c(=O)c1N=Nc1ccc2c(c1)OCCO2	94	90	92	93	96	92
Cc1ccc(OCc2ccc(C(=O)NCc3cccnc3)cc2)cc1C	99	98	95	90	98	94
O=C(NCc1ccc(C(=O)O)cc1)OCc1ccccc1	101	93	93	93	101	94
Nc1c(S(=O)(=O)c2cccs2)c2nc3ccccc3nc2n1/N=C/c1cccc(O)c1	64*	45*	47*	46*	73*	64*
Cc1cccc(Nc2nc(NCc3ccco3)nc(N3CCOCC3)n2)c1	103	104	104	103	101	101
Oc1ccc(NC(=S)N=Nc2c(O)[nH]c3ccc(Br)cc23)cc1	79*	79*	80	79*	92	90
COc1ccc(CCn2c(C(C)C)nc3c(c(=O)c4ccccc4n3C)c2=O)cc1	91	99	85	77*	96	95
CCOc1cccc(Nc2cc3n(c(=O)n2)CCc2cc(OC)c(OC)cc2-3)c1	78*	83	85	84	92	87
CCn1cc(C(=O)OCC(=O)c2cc(C)n(-c3cccc(C(F)(F)F)c3)c2C)c(=O)c2ccc(C)nc21	70*	79*	80	72*	83	74*
CCOC(=O)c1nc(NCc2cccnc2)c2ccccc2n1	99	97	96	95	95	97
CCN1/C(=C\C=C2\C(=O)N(c3ccccc3)C(=S)N2C)Sc2ccccc21	83	83	78*	87	83	85
Cc1ccc(-c2nnc3c4ccccc4c(C)nn23)cc1S(=O)(=O)N1CCN(CCO)CC1	88	82	85	79*	86	95
O=C(O)c1cccc(Oc2ccc([N+](=O)[O-])cc2)c1	141*[activator]	127*[activator]	117	121*[activator]	115	120*[activator]
Oc1ccc(N=Cc2cc(Br)c(N3CCOCC3)o2)cc1	103	105	104	103	97	102
O=C(O)CC/C(=C\c1cccc(NC(=O)c2ccccc2Cl)c1)c1nc2ccccc2s1	93	87	92	92	98	88
O=S(=O)(Nc1cccc(-c2cn3cccnc3n2)c1)c1ccc(-c2ccccc2)cc1	95	93	97	95	96	94

Bioassay records as filed in PubChem BioAssay.
